Data reported in PubChem BioAssay (NCI).
Where “and” joins values, the source holds several entries; their conditions need not be identical. Equal entries are not always repeated. About 83,000 compounds went through this panel and 20% of them were active in at least one assay; those are over-represented in the sample as a whole.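 The endpoint reported here, percent growth, reads 100 for growth as untreated, 0 for no net growth and -100 for all cells dead.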

Experiments:
Assay in all cases: NCI-60 one-dose screen, 48 h (100 = growth as untreated, 0 = no growth, -100 = all killed)
Settings in all cases: 10 µM unless noted; active = growth percent below 10; inactive = the rest
SR leukemia = tested on: SR leukemia
RPMI-8226 leukemia = tested on: RPMI-8226 leukemia
OVCAR-8 ovarian = tested on: OVCAR-8 ovarian
OVCAR-5 ovarian = tested on: OVCAR-5 ovarian
OVCAR-4 ovarian = tested on: OVCAR-4 ovarian
SK-OV-3 ovarian = tested on: SK-OV-3 ovarian
IGROV1 ovarian = tested on: IGROV1 ovarian
OVCAR-3 ovarian = tested on: OVCAR-3 ovarian
HS 578T breast = tested on: HS 578T breast
NCI/ADR-RES ovarian = tested on: NCI/ADR-RES ovarian
T-47D breast = tested on: T-47D breast
BT-549 breast = tested on: BT-549 breast
MDA-MB-435 melanoma = tested on: MDA-MB-435 melanoma
SW-620 colon = tested on: SW-620 colon
HCT-116 colon = tested on: HCT-116 colon
HCC-2998 colon = tested on: HCC-2998 colon
KM12 colon = tested on: KM12 colon
MCF7 breast = tested on: MCF7 breast

Measured: growth

O=C1C(=O)c2ccccc2C(O)=C1CC=C(Cl)Cl
inactive: SR leukemia 43.4% and 55.5% | RPMI-8226 leukemia 44.7% and 41.7% | OVCAR-8 ovarian 44.3% | OVCAR-5 ovarian 35.3% and 87.2% | OVCAR-4 ovarian 83.9% and 84.4% | SK-OV-3 ovarian 73.9% and 58.4% | IGROV1 ovarian 42.7% | OVCAR-3 ovarian 65.8% and 67.1% | HS 578T breast 82.3% and 87.2% | NCI/ADR-RES ovarian 57.6% and 55.7% | T-47D breast 80.8% and 69% | BT-549 breast 63% and 71.6% | MDA-MB-435 melanoma 43.8% and 52.5% | SW-620 colon 50.1% and 52.6% | HCT-116 colon 27.9% and 40% | HCC-2998 colon 61.8% and 64.4% | KM12 colon 48.1% and 45.8%

Cc1nc2c(=O)[nH]c(=S)[nH]c2[nH]c1=O
inactive: SR leukemia 112% | RPMI-8226 leukemia 104% and 105% | OVCAR-8 ovarian 103% | OVCAR-5 ovarian 109% and 102% | OVCAR-4 ovarian 113% | SK-OV-3 ovarian 112% and 107% | IGROV1 ovarian 107% and 113% | OVCAR-3 ovarian 118% and 111% | HS 578T breast 102% | NCI/ADR-RES ovarian 106% and 103% | T-47D breast 112% and 102% | BT-549 breast 118% and 105% | MDA-MB-435 melanoma 107% and 102% | SW-620 colon 105% and 101% | MCF7 breast 101% and 99.9% | HCT-116 colon 108% and 105% | HCC-2998 colon 102% and 106% | KM12 colon 109%

N#CC1c2ccccc2C=CN1C(=O)c1ccccc1 (configuration not stated)
inactive: SR leukemia 91.7% and 146% | RPMI-8226 leukemia 105% and 159% | OVCAR-8 ovarian 92.7% and 85% | OVCAR-5 ovarian 110% and 87.5% | OVCAR-4 ovarian 96.8% and 89.7% | SK-OV-3 ovarian 120% and 128% | IGROV1 ovarian 101% and 73.9% | OVCAR-3 ovarian 93.6% and 95.9% | HS 578T breast 94.2% and 150% | NCI/ADR-RES ovarian 108% and 107% | T-47D breast 106% and 103% | BT-549 breast 115% and 139% | MDA-MB-435 melanoma 98.7% and 87.8% | SW-620 colon 94.8% and 103% | MCF7 breast 93.1% and 114% | HCC-2998 colon 109% and 115% | KM12 colon 107% and 91.5%

CC1=CC(=O)c2cccc(NC3=NCCO3)c21
inactive: SR leukemia 91.6% | RPMI-8226 leukemia 91.6% | OVCAR-8 ovarian 102% | OVCAR-5 ovarian 95.2% | OVCAR-4 ovarian 95.1% | SK-OV-3 ovarian 103% | IGROV1 ovarian 104% | OVCAR-3 ovarian 106% | HS 578T breast 103% | NCI/ADR-RES ovarian 97.5% | T-47D breast 90.3% | BT-549 breast 101% | MDA-MB-435 melanoma 98.4% | SW-620 colon 95.2% | HCT-116 colon 97.9% | HCC-2998 colon 104% | KM12 colon 97.7%

CCOC(=O)C1=C(C)NC(C)=C(C(=O)OCC)C1
inactive: SR leukemia 101% and 105% | RPMI-8226 leukemia 92.6% and 99.2% | OVCAR-8 ovarian 121% and 96.9% | OVCAR-5 ovarian 104% and 92.4% | OVCAR-4 ovarian 101% and 90.2% | SK-OV-3 ovarian 105% and 112% | IGROV1 ovarian 100% and 112% | OVCAR-3 ovarian 102% and 114% | HS 578T breast 101% and 94% | NCI/ADR-RES ovarian 114% and 105% | T-47D breast 90.1% and 116% | BT-549 breast 110% and 93.7% | MDA-MB-435 melanoma 95.4% and 97.6% | SW-620 colon 91.9% and 96.9% | MCF7 breast 102% and 115% | HCC-2998 colon 114% and 87.1% | KM12 colon 96.8% and 113%

COc1ccc2oc3cc(NCCN(C)C)ccc3c(=O)c2c1
inactive: SR leukemia 38.9% | RPMI-8226 leukemia 103% and 73.2% | OVCAR-8 ovarian 88% and 63.4% | OVCAR-5 ovarian 88.2% and 87.1% | OVCAR-4 ovarian 106% and 91.7% | SK-OV-3 ovarian 92.5% and 55% | IGROV1 ovarian 90.3% and 88.4% | OVCAR-3 ovarian 121% and 107% | HS 578T breast 105% and 83.9% | NCI/ADR-RES ovarian 90.5% and 69.6% | T-47D breast 80.6% and 63.4% | BT-549 breast 97.2% and 93.9% | MDA-MB-435 melanoma 85.8% and 70.8% | SW-620 colon 78% and 55.4% | MCF7 breast 84.4% and 67.8% | HCT-116 colon 93.9% and 54.1% | HCC-2998 colon 97.4% and 77.1% | KM12 colon 90.1% and 79.8%

CNc1ccc(O)cc1
inactive: SR leukemia 126% | RPMI-8226 leukemia 102% and 87.4% | OVCAR-8 ovarian 96.7% and 106% | OVCAR-5 ovarian 114% and 107% | OVCAR-4 ovarian 94.5% and 106% | SK-OV-3 ovarian 105% and 108% | IGROV1 ovarian 135% and 119% | OVCAR-3 ovarian 113% and 114% | HS 578T breast 115% and 142% | NCI/ADR-RES ovarian 114% and 102% | T-47D breast 108% and 101% | BT-549 breast 107% and 103% | MDA-MB-435 melanoma 107% and 101% | SW-620 colon 103% and 89.9% | MCF7 breast 94.9% and 110% | HCT-116 colon 108% and 97.3% | HCC-2998 colon 124% and 105% | KM12 colon 112% and 91.3%

CCNCc1ccccc1
inactive: SR leukemia 97.5% | RPMI-8226 leukemia 119% | OVCAR-8 ovarian 100% | OVCAR-5 ovarian 98.5% | OVCAR-4 ovarian 114% | SK-OV-3 ovarian 97.5% | IGROV1 ovarian 106% | OVCAR-3 ovarian 102% | HS 578T breast 102% | NCI/ADR-RES ovarian 102% | T-47D breast 98.3% | BT-549 breast 124% | MDA-MB-435 melanoma 110% | SW-620 colon 108% | MCF7 breast 98.7% | HCT-116 colon 97.6% | HCC-2998 colon 99.8% | KM12 colon 99.8%

CCOP(=O)(OCC)/C(C#N)=C/c1c(C)[nH]c2ccccc12
inactive: SR leukemia 94.8% | RPMI-8226 leukemia 88.8% | OVCAR-8 ovarian 94.8% | OVCAR-5 ovarian 103% | OVCAR-4 ovarian 41% | SK-OV-3 ovarian 100% | IGROV1 ovarian 105% | OVCAR-3 ovarian 105% | HS 578T breast 90.8% | NCI/ADR-RES ovarian 97.9% | T-47D breast 85.1% | BT-549 breast 98.3% | MDA-MB-435 melanoma 12.9% | SW-620 colon 98.2% | MCF7 breast 96.2% | HCC-2998 colon 107% | KM12 colon 100%

CCOP(C)(=O)/C(Cc1ccc(OC)c(OC)c1)=N\O (configuration not stated)
inactive: SR leukemia 105% | RPMI-8226 leukemia 99.3% | OVCAR-8 ovarian 114% | OVCAR-5 ovarian 96.6% | OVCAR-4 ovarian 107% | SK-OV-3 ovarian 115% | IGROV1 ovarian 104% | OVCAR-3 ovarian 111% | HS 578T breast 94.9% | NCI/ADR-RES ovarian 95.7% | T-47D breast 115% | BT-549 breast 115% | MDA-MB-435 melanoma 104% | SW-620 colon 99.2% | MCF7 breast 104% | HCC-2998 colon 98.5% | KM12 colon 101%

CCN(CC)C(=S)SCCO
inactive: SR leukemia 92.5% | RPMI-8226 leukemia 99.5% | OVCAR-8 ovarian 103% | OVCAR-5 ovarian 110% | OVCAR-4 ovarian 113% | SK-OV-3 ovarian 111% | IGROV1 ovarian 107% | OVCAR-3 ovarian 106% | HS 578T breast 103% | NCI/ADR-RES ovarian 102% | T-47D breast 101% | BT-549 breast 144% | MDA-MB-435 melanoma 111% | SW-620 colon 106% | MCF7 breast 104% | HCT-116 colon 107% | HCC-2998 colon 94.1% | KM12 colon 105%
